# Assay outcomes deposited in PubChem by NMMLSC.
# LAP4 TOR yeast = alters LAP4-GFP fluorescence in TOR pathway yeast screen | S. cerevisiae LAP4-GFP multiplex, flow cytometry GFP, 3 h; median GFP as percent of DMSO wells | GFP response vs DMSO, % at 10 µM | hit rate 0.34% among 320,000;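 active means GFP response vs DMSO above a set limit, about the screen mean plus 3 SD, cut at about 150% in these data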
# CIT2-GFP yeast = alters CIT2-GFP fluorescence in TOR pathway yeast screen | hit rate 0.065% among 320,000 | AID 2029 | S. cerevisiae CIT2-GFP strain, flow cytometry, 3 h; 100 means same as DMSO wells | GFP response vs DMSO, % at 10 µM;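 active means GFP response relative to DMSO above a set limit, near the screen mean plus 3 SD, cut at about 150% in these data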;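 further: ratio of well median GFP fluorescence to mean of DMSO wells on the plate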
# Efflux pump inh = inhibitors of Candida antifungal efflux pumps expressed in yeast; inhibition, % at 10 µM; hit rate 0.44% among 330,000; S. cerevisiae Candida pump triplex, Nile Red efflux;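 active means plate passing quality check with inhibition over a set limit, or well fluorescence over plate mean plus 4 SD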;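 further: Nile Red retained in pooled yeast measured as flow cytometry median fluorescence; 0% = buffer negative control and 100% = Enniatin B positive control; higher means more Nile Red kept so more efflux inhibition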
# RPL19A TOR yeast = modulators of TOR pathway RPL19A-GFP in S. cerevisiae | S. cerevisiae RPL19A-GFP strain, flow cytometry, 3 h; hits give low values | percent response vs DMSO, % at 10 µM | hit rate 0.3% among 330,000;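 active means percent response vs DMSO below 50%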;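 further: median channel GFP fluorescence of the barcoded RPL19A-GFP strain; ratio of sample median GFP to plate DMSO average so 100% = DMSO; lower means less RPL19A-GFP as with rapamycin TOR inhibition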
# AGP1 TOR yeast = modulators of TOR pathway AGP1-GFP in S. cerevisiae; S. cerevisiae AGP1-GFP multiplex flow cytometry, 3 h; GFP as percent of DMSO wells; GFP response vs DMSO, % at 10 µM; hit rate 0.02% among 320,000;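 active means GFP response relative to DMSO above a set limit, near screen average plus 3 SD, cut at about 150% in these data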;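 further: median GFP channel fluorescence of the gated AGP1 strain per well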
# MEP2 TOR yeast = alters MEP2-GFP fluorescence in TOR pathway yeast screen. hit rate 0.51% among 330,000. GFP response vs DMSO, % at 10 µM. S. cerevisiae MEP2-GFP strain, flow cytometry GFP, 3 h; 100% = DMSO control level. AID 2016;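 active means GFP response versus DMSO above a set limit, roughly screen mean plus 3 SD, cut at about 180% in these data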;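 further: median GFP fluorescence of the barcode-gated MEP2-GFP cells per well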
# Yeast cmpd fluor = compound fluorescence in yeast efflux pump counter-screen; hit rate 4% among 1,700; shares compounds with Efflux pump inh; fluorescence ratio to DMSO, % at 10 µM; S. cerevisiae AD/pABC3, flow cytometry;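 active means fluorescence ratio to DMSO above its plate's cutoff, the plate mean ratio plus 5 SD, cut at about 210% in these data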;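 further: unstained yeast with no Nile Red so the signal is compound autofluorescence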
# Mdr1 pump inh = Candida Mdr1 efflux pump inhibition. shares compounds with Efflux pump inh. S. cerevisiae AD/CaMDR1, Nile Red efflux, flow cytometry. inhibition, % at 10 µM. hit rate 1% among 1,700. AID 588518; in the data active means inhibition above about 26%;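 further: 0% = DMSO vehicle and 100% = reference inhibitor; higher means more Nile Red retained so more efflux inhibition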
# Cdr2 pump inh = inhibitors of Candida albicans Cdr2 efflux pump; S. cerevisiae AD/CaCDR2, Nile Red retention, flow cytometry; Nile Red retention ratio vs DMSO, % at 10 µM; hit rate 4% among 1,700; shares compounds with Efflux pump inh; in the data active means Nile Red retention ratio vs DMSO above about 190%;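 further: higher ratio means more blocking of Cdr2 efflux of the dye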
# Cdr1 pump inh = inhibitors of Candida albicans Cdr1 efflux pump | shares compounds with Efflux pump inh | S. cerevisiae AD/CaCDR1, Nile Red efflux, flow cytometry | inhibition, % at 10 µM | hit rate 1% among 1,700 | AID 588522;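 active means inhibition above the screen-wide mean plus twice its standard deviation, cut at about 32% in these data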
# * = called active by the depositor; · = no result given. This is a sample that favours compounds with a hit; in the whole collection about 1.3% have one here.
SMILES,LAP4 TOR yeast,CIT2-GFP yeast,Efflux pump inh,RPL19A TOR yeast,AGP1 TOR yeast,MEP2 TOR yeast,Yeast cmpd fluor,Mdr1 pump inh,Cdr2 pump inh,Cdr1 pump inh
CCCc1cc(=O)oc2cc(C)cc(OCC(=O)NCCN3CCOCC3)c12,96,100,0,101,96,97,·,·,·,·
COc1ccc(-c2ccc(NC(=O)c3ccco3)cc2)nn1,117,73,0,97,97,95,·,·,·,·
C=CCOc1ccc(/C=C2\SC(=S)N(NS(=O)(=O)c3ccc(C)cc3)C2=O)cc1,92,99,0,103,95,101,·,·,·,·
C/C(=N\NC(=O)c1cc(Cl)ccc1O)c1ccc(Br)s1,97,111,7.6*,107,103,102,95,0,104,0
CS(=O)(=O)N(CC(=O)N1CCCC1)c1cccc(F)c1,105,101,0,105,98,120,·,·,·,·
O=C(CSc1nnc(Cc2cccs2)n1-c1ccccc1)Nc1ccc2c(c1)OCCO2,91,94,0,88,·,88,126,2,112,1
Cc1ccc(-n2nc3c(=O)n(CCCC(=O)NCCc4ccccc4C)nc(C)c3c2C)cc1,91,110,0,109,97,125,·,·,·,·
COc1cc(N2CCCC2)c(OC)cc1/C=C1/NC(=S)NC1=O,97,108,0.5*,99,98,105,289*,0,120,0
CCn1c(-c2csc(C(C)C)c2)n[nH]c1=S,93,90,11*,99,88,95,100,0,108,0
O=c1[nH]c(-c2ccccc2)cs1,105,99,0,101,101,102,·,·,·,·
O=C(CSc1nnc(NC(=O)C2CC(=O)N(c3ccc(F)cc3)C2)s1)NCc1ccco1 (configuration not stated),114,97,0,99,107,108,·,·,·,·
Cc1ccc2oc(C(=O)N3CCC(O)(c4cccc(C(F)(F)F)c4)CC3)c(C)c2c1,93,88,0.5*,100,94,93,114,0,116,0
CCN(CC)c1ccc(C=N/C(C#N)=C(\N)C#N)cc1,103,101,0.7*,99,100,108,128,1,348*,2
NC(=O)c1nsc(C(=O)N(c2ccccc2)C(C(=O)NCc2ccc(F)cc2)c2ccco2)c1N (configuration not stated),101,103,0.5*,107,99,106,102,0,112,0
Cc1ccc(/C=C\c2nccc3c2[nH]c2ccccc23)cc1,102,104,1.2*,101,101,105,108,0,106,0
O=C(CSc1nnc(Cc2cccs2)n1Cc1ccco1)Nc1ccc(Br)cc1,88,90,0,87,·,86,76,0,99,0
CC(=O)c1c(-c2ccccc2)[nH]c2ccccc12,99,92,0,105,93,107,·,·,·,·
CCS(=O)(=O)c1nc(S(=O)(=O)c2ccc(Cl)cc2)c(NCCN2CCOCC2)s1,101,115,0,107,103,107,·,·,·,·
O=C(COC(=O)/C=C/c1cccc([N+](=O)[O-])c1)Nc1ccc(Cl)cn1,107,100,0,99,98,101,·,·,·,·
S=C(/N=c1/sccn1Cc1ccccc1)NC1CC1,111,101,1.3*,96,91,97,101,0,106,0
CNS(=O)(=O)c1cc(-c2nnc(Nc3ccc(CC(N)=O)cc3)c3ccccc23)ccc1C,93,101,0,105,133,101,·,·,·,·
CCOC(=O)C1CCN(c2cc(=O)n(C3CCCCC3)c(=O)[nH]2)CC1,90,100,0,98,68,169,·,·,·,·
Cc1ccc2nc(SCC(=O)N3c4ccccc4CC3C)c(C)cc2c1 (configuration not stated),97,99,112*,101,105,98,103,0,104,0
CC1Oc2ccccc2N(CC(=O)c2ccc(F)cc2)C1=O (configuration not stated),107,101,1.1*,104,109,102,100,0,100,0
CCn1cc(C(=O)N2CCCC(CO)(Cc3ccccc3C)C2)cn1 (configuration not stated),107,105,0,100,104,105,·,·,·,·
SMILES,LAP4 TOR yeast,CIT2-GFP yeast,Efflux pump inh,RPL19A TOR yeast,AGP1 TOR yeast,MEP2 TOR yeast,Yeast cmpd fluor,Mdr1 pump inh,Cdr2 pump inh,Cdr1 pump inh
CCOC(=O)c1ccccc1NC(=O)COC(=O)c1c(CC)noc1C,105,97,0,100,102,99,·,·,·,·
O=C(NCCCN1CCCC1=O)C(=O)NCC1OCCCN1S(=O)(=O)c1cc(F)ccc1F (configuration not stated),98,104,0,104,102,108,·,·,·,·
COc1ccc(C2N=C(Nc3ccc(C)cc3)Nc3nc(C)cc(=O)n32)cc1 (configuration not stated),99,98,0.4*,101,103,108,99,0,97,0
O=C1/C(=C/c2ccc(F)cc2)SC(=S)N1Nc1ncc(C(F)(F)F)cc1Cl,95,100,0,99,99,99,100,0,108,0
COc1ccc(-n2ncc3c2CC(C)(C)CC3NC(=O)c2cnc(C)cn2)cc1 (configuration not stated),93,104,0,96,97,97,105,0,96,0
O=C(CCN1CCCCC1)c1ccccc1,101,108,0,100,106,100,·,·,·,·
Cc1cc(Cl)ccc1NC(=O)CSc1nnc(-c2ccncc2)n1Cc1ccco1,87,93,0,93,95,95,·,·,·,·
O=C(N/N=C/c1ccccc1)c1ccco1,119,102,0,98,108,98,·,·,·,·
CSCCC(NC(=O)c1ccccc1Cl)C(=O)N1CCN(C(c2ccccc2)c2ccccc2)CC1 (configuration not stated),79,89,0.5*,101,86,96,96,0,109,0
